Assay outcomes as filed in PubChem.
hERG WT inh = KCNH2 (human, wildtype) channel inhibition; Q12809; U2OS, BacMam KCNH2, thallium flux FluxOr; stronger effect = lower value; activity change, % at 1.84 µM; 0.37% of 340,000 active;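 active = maximum activity change below -70%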; note: % is set by controls: 0 for no effect and ±100 for the full control effect
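U2OS cells transduced with wild-type KCNH2 virus are loaded with FluxOr dye for 45 min, and thallium flux is measured in kinetic reads before and after stimulation buffer. Rate constants are normalized to DMSO controls.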
Tb PFK block = T. brucei PFK enzyme inhibition; O15648; T. brucei PFK, ADP-Glo luminescence; Potency, µM (doses to about 57.5 µM), for inactives: at the highest dose activity, negative = inhibition, hits mostly inhibitors; 0.17% of 330,000 active; AID 485367; active = well fitted inhibition curve with a large enough effect;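 note: potency is the fitted concentration of half-maximal effect; 0% = uninhibited 1x PFK enzyme wells and -100% = no-enzyme wells; nearly all actives have a fitted effect of over 60% in size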
Target sequence (O15648 whole entry, looked up): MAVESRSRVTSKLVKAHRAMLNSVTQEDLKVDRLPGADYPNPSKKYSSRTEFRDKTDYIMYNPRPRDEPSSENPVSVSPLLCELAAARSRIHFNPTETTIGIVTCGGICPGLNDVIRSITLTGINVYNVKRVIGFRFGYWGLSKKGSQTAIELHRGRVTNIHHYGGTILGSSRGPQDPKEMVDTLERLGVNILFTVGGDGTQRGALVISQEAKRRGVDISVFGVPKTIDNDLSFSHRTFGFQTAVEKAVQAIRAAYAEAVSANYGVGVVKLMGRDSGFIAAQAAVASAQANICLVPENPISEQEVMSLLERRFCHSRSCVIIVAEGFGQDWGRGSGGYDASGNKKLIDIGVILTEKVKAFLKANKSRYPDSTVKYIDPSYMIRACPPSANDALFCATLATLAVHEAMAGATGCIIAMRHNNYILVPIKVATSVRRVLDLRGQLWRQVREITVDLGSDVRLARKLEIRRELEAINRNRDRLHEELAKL
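Activity is normalized to no-enzyme wells (full inhibition) and 1.25 nM enzyme wells (no inhibition). Reaction: 0.5 mM F6P, 0.1 mM ATP, 45 min RT, ADP-Glo luminescence; concentration-response curves fitted and classed by quality.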
KCNH2 3.1 inh = blocks the human KCNH2 3.1 channel isoform. U2OS KCNH2 3.1, thallium flux FluxOr; stronger effect = lower value. activity change, % (tested at about 1.8 µM). 0.95% of 340,000 active. AID 720553;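 active = maximum activity change below -70%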;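 note: thallium influx rate constant from kinetic fluorescence after stimulation buffer; % is set by controls: 0 for no effect and ±100 for the full control effect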
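Virally transduced U2OS (3.1 isoform, 4 h infection in dark at RT) → overnight 37 C → FluxOr + Red40 in HBSS/HEPES, 45 min → stimulation buffer, 2 min kinetic read → rate constant vs DMSO controls.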
PTAP TSG101 blk = blocks PTAP/TSG101 interaction to inhibit HIV-1 budding; Q99816; Fluorescence polarization, FITC-PTAP peptide / Tsg101 binding; Potency, µM (top dose mostly 115 µM), inactives show top-dose activity change, negative = inhibition, usual class: inhibitors; 340,000 tested, under 10 active; AID 493005; active = well fitted inhibition curve with a large enough effect in the main read-out, with a control signal flat, not every such curve was filed as active; note: potency is the fitted concentration of half-maximal effect; % of control where 0% means no effect
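Steps: Tsg101 binding domain dispensed (10 uM final), compounds pinned in DMSO, FITC-labeled PTAP-motif peptide added (50 nM final); after 20 min binding at room temperature, polarization measured.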
* marks the source's active call; other numbers are inactive results; ? = inconclusive; . = no result given; [ ] = dose if it differs, or a comment. The list is not random: actives were taken first. Their share in the collection is about 1.2%.

SMILES	hERG WT inh	Tb PFK block	KCNH2 3.1 inh	PTAP TSG101 blk
Cn1c2c(c(=O)n(C)c1=O)C(c1ccccc1Cl)C(C#N)=C(N)O2 (stereo not drawn)	0	6%	-105*	-2%
CCOc1ccc(S(=O)(=O)Nc2c(C)n(C)n(-c3ccccc3)c2=O)cc1	-197*	1%	17	-2%
O=C(N/N=C/c1ccc(O)cc1)/C(=C/c1ccccc1)CCO	-3	11%	-88*	0%
O=C(NCCN1CCN(Cc2ccc([N+](=O)[O-])cc2)CC1)C(=O)Nc1ccccc1	?	-2%	-82*	-2%
COC(=O)c1cc(OC)c(OC)c(OC)c1[N+](=O)[O-]	-24	1%	-3	-2%
O=C(COC(=O)/C=C/c1ccc([N+](=O)[O-])cc1)Nc1ccc2[nH]c(=O)[nH]c2c1	25	1%	12	-5%
CN(CC(=O)Nc1ccc(F)c(F)c1F)C(=O)c1nn(Cc2ccccc2)c(=O)c2ccccc12	5	0%	-27	-4%
CCc1ccc(-c2cc3c(=O)n(CC(=O)NCCCN4CCC(Cc5ccccc5)CC4)nc(C)n3n2)cc1	-45	0%	-91*	2%
COc1cccc(CN(C)C(=O)c2cccc(S(=O)(=O)N3CCN(c4ccc(F)cc4)CC3)c2)c1OC	0	-4%	-159*	-8%
c1ccc2c3c([nH]c2c1)C(C1CCCCC1)N(Cc1ncc[nH]1)CC3 (stereo not drawn)	42	4%	.	-8%
Cc1ccc(N(CC(=O)NC2CCCC2)C(=O)CNC(=O)c2cccs2)c(C)c1	0	4%	10	2%
CCc1ccc(NC(=O)CN2CCN(c3ccc(OC)cc3)CC2)cc1	-1	.	-5	-5%
O=C(Nc1ccnn1C1CCN(C2CCC2)CC1)c1ccccc1	-9	1%	7	.
O=C(Nc1ccccc1F)C(=Cc1sc(N2CCOCC2)nc1-c1ccccc1)C(=O)Nc1ccccc1F	-1	-2%	-77*	?
CCOc1ccc(CN(C)CC(=O)NCc2ccccc2)cc1	0	1%	-87*	-4%
COc1ccccc1C(=O)Nc1ccnn1C1CCN(CCCC2CCCC2)CC1	-143*	1%	-114*	-3%
COc1ccccc1N1CCN(CCNC(=O)Nc2cccc(C)c2C)CC1	-124*	-6%	-35	-2%
COc1cc(NS(=O)(=O)c2ccc3[nH]c(=O)oc3c2)cc(OC)c1	20	0%	-71*	-7%
Cc1ccc(C)c(N2CCN(CCCNC(=O)CCC(=O)N3CCOc4ccc(Cl)cc43)CC2)c1	.	-25%	.	.
CCN(CC(=O)Nc1c(F)cccc1F)C(=O)c1ccc(C(=O)c2ccccc2)cc1	0	10%	7	-3%
CCCn1c(N2CCN(C(=O)Nc3ccccc3)CC2)nc2ccccc21	10	1%	-105*	-3%
COc1ccc(-c2[nH]ncc2CN2CCC(O)(c3ccc(Cl)cc3)CC2)cc1	1	-8%	-70*	-3%
CC(C)C[C@H]1CN=C(Nc2ccccc2)N1CCC1CCCCC1	4	0%	?	1%
COc1ccc(S(=O)(=O)N2CCC(C(=O)NCCC(=O)NCc3cccnc3)CC2)cc1	-74*	.	-9	.
NC(=O)c1ccc(C[C@H](C(=O)O)N2C(=O)c3ccc(C(=O)O)cc3C2=O)cc1	.	1%	.	.
SMILES	hERG WT inh	Tb PFK block	KCNH2 3.1 inh	PTAP TSG101 blk
Cc1csc2c(N3CCN(C(=O)Nc4ccc(OC(F)(F)F)cc4)CC3)ncnc12	5	-1%	-92*	-3%
CN1CCN(c2ccc(NC(=O)c3ccc(-c4ccc(Br)cc4)o3)cc2)CC1	33	-1%	-71*	1%
O=C(CSc1nc(O)c(C2CCCCC2)c(=O)[nH]1)NCC1CCCO1 (stereo not drawn)	-4	-2%	2	-2%
S=c1[nH]nc(Nc2ccc(Cl)cc2)s1	12	-22%	-91*	4%
C=CCOC(=O)C(C#N)c1nc2ccccc2nc1N1CCN(Cc2ccccc2)CC1 (stereo not drawn)	?	9%	-87*	-6%
Cc1nc(NCCc2ccc(O)cc2)c2nnn(Cc3ccccc3)c2n1	-3	-1%	5	-10%
